# Compounds with a hit are over-represented: about 19% of the library has one in this group of screens.
# HT1080 IDH1KD tx: HT-1080 IDH1 knockdown cell toxicity (counter line); AID 686971; Potency, µM (highest dose often 46.1 µM), hits mostly cytotoxic; HT-1080 IDH1 knockdown viability, ATP luminescence, 48 h; hit rate 2% among 360,000
#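 In this qHTS, HT-1080 cells depleted of IDH1 are exposed for 48 h at 37 °C to compound titrations. Toxicity is scored from CellTiter-Glo luminescence, with DMSO as full viability and medium alone as none.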
# TDP1 cell CPT: DT40-hTDP1 cell growth loss with CPT. chicken DT40 Tdp1-/-;hTDP1 cells + 20 nM CPT, ATP luminescence, 48 h. Potency, µM (highest dose often 46.2 µM), hits mostly inhibitors. hit rate 12% among 420,000. AID 686979; note: nearly all actives have a fitted effect of over 55% in size
#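 Chicken DT40 Tdp1-/- cells complemented with human TDP1, 400 cells/well, exposed to compounds plus 20 nM camptothecin for at least 48 h at 37 C; viability read as ATP content by CellTiter-Glo luminescence.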
# DT40 TDP1 no CPT: qHTS for Inhibitors of human tyrosyl-DNA phosphodiesterase 1 (TDP1): qHTS in cells in absence of CPT; AID 686978, 2013; hit rate 15% among 420,000; DT40 Tdp1-/- hTDP1 cells, no CPT, ATP luminescence, 48 h; Potency, µM (titrated, usually from 46.2 µM), hits mostly inhibitors; note: nearly all actives have a fitted effect of over 55% in size
#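 Readout: luminescence from CellTiter-Glo after 30 min in the dark at RT. Cells: DT40 Tdp1-/- with stable hTDP1, 400/well. Exposure: compounds alone, ≥48 hr, 37 °C.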
# HT1080NT lethal: kills 2HG-producing HT-1080-NT fibrosarcoma cells. HT-1080-NT fibrosarcoma viability, CellTiter-Glo ATP luminescence, 48 h. Potency, µM (doses to about 46.1 µM), actives largely listed as cytotoxic. hit rate 1.6% among 360,000;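 note: NT is the 2HG producing partner of a matched IDH1 knockdown line; nearly all actives have a fitted effect of over 55% in size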
#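 Viability of the 2HG-overproducing fibrosarcoma line after 48 hours of compound exposure at 37 degrees C was determined by luminescence with CellTiter-Glo, and concentration-effect curves were then fitted and categorized.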
# IL-1B inflam inh: inhibitors of inflammasome signaling (IL-1 beta secretion) | activity change, % at 57.5 µM | THP-1 LPS/ATP IL-1B secretion, AlphaLISA, 16 h; hits give low values | hit rate 4.7% among 360,000; in the data active = activity change below about -50%; inconclusive = mostly about -30% to -49%
#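 THP-1 cells pretreated 1 hr with compounds (up to 57.5 uM final), then stimulated with LPS (250 ng/mL final) plus ATP (1.25 mM final); secreted IL-1B measured by AlphaLISA after 16 hr, decreased signal indicating inhibition.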
# A number is an active result; i = inactive; ? = inconclusive; nt = not tested or not shown; [ ] = another dose, or the depositor's remark. Unless noted, calls come from the whole dose curve; as a rule, active = well fitted curve in the direction sought with a large enough effect; inconclusive = small, poorly fitted or top-dose-only effect, or another doubt; inactive = no such curve, though single readings can be large; an effect the other way counts as inactive or inconclusive.
SMILES,HT1080 IDH1KD tx,TDP1 cell CPT,DT40 TDP1 no CPT,HT1080NT lethal,IL-1B inflam inh
O=C(Nc1ccc(OC(F)F)c(Cl)c1)Nc1ccc2c(c1)OCO2,?,?,16.4µM,i,-78.9
COc1cccc(C(C(=O)NCc2ccccc2)N2CCN(c3cccc(C)c3C)CC2)c1OC (centres undefined),?,18.4µM,18.4µM,?,?
CCOc1ccccc1NC(=O)CSc1nc2ccccc2c(=O)n1CC1CCCO1 (centres undefined),i,?,?,i,i
CN1CCC(NCCC(c2ccc(F)cc2)c2ccc(Cl)cc2)CC1 (centres undefined),5.2µM,5.8µM,5.8µM,4.1µM,-103
Cc1ccc(CSc2ncnc3onc(C)c23)cc1,i,i,i,i,i
CCOC(=O)CSc1cccc2cccnc12,?,5.8µM,5.8µM,i,i
O=C(CN1CCC(C(=O)c2ccc(F)cc2)CC1)Nc1ccccc1Cl,i,i,12µM,i,i
Cc1cccc(OCC(=O)Nc2ccc(N3CCN(C(=O)c4ccco4)CC3)cc2)c1C,i,?,?,i,i
O=C(CNc1cccc(F)c1)Nc1cccc(S(=O)(=O)N2CCCCC2)c1,i,i,i,i,i
CCn1c(SCC(=O)N/N=C(\C)c2ccncc2)nnc1-c1ccc(C)cc1,i,i,?,i,i
CCCCC(CC)COC(=O)c1ccccc1C(=O)O (centres undefined),nt,i,i,nt,nt
CC(=O)Nc1nonc1-c1nnc(SCC(=O)Nc2ccc(C)cc2C)n1C,nt,i,?,nt,nt
O=C(NC(=S)NC1C2CC3CC(C2)CC1C3)C12CC3CC(CC(C3)C1)C2 (centres undefined),i,?,14.6µM,i,i
CCOc1ccc(S(=O)(=O)Nc2cc3c(C(=O)OC)c(COC)oc3c3ccccc23)cc1,nt,5.17µM,3.66µM,nt,nt
COc1ccc(C(=O)Nc2nnc(-c3ccccc3)o2)cc1OC,i[9.24 µM],?,23.1µM,i,i
Cc1csc2c(N3CCN(C(=O)Nc4ccc(Cl)c(Cl)c4)CC3)ncnc12,?,?,21µM,i,-78
COc1ccc(CN2CCN(c3ncccn3)CC2)c(C)c1C,i,i,?,i,i
CCOC(=O)c1c(C)[nH]c(-c2csc(N)n2)c1C,4.6µM,i,?,6.5µM,i
Cc1ccc(SC[C@H](Cc2ccccc2)N2CCN(CCc3ccccc3)CCC2=O)cc1,?,?,?,i,i
COc1cc(CN(C)CC2CCCN(CCc3cccc(C(F)(F)F)c3)C2)ccc1O (centres undefined),?,?,23µM,i,?
CCOC(=O)C1(CCc2ccccc2)CCN(Cc2ccccn2)CC1,?,i,?,i,i
CCN(CC(=O)NC(C)C)C(=O)c1ccc(S(=O)(=O)N(C)c2ccccc2OC)cc1,i,?,15µM,i,i
CN(CC(=O)Nc1ccc(Cl)c(Cl)c1)C(=O)CNC(=O)Cc1ccccc1,i,20.6µM,13µM,i,?
CCOc1ccc(-n2c(=O)c3c4c(sc3n(CC(=O)Nc3cccc(C(F)(F)F)c3)c2=O)CCCCC4)cc1,nt,i,i,nt,nt
COc1ccc(C(=O)NCC2Cc3cccc(-c4cncnc4)c3O2)c(OC)c1OC (centres undefined),nt,i[9.04 µM],?,nt,nt
SMILES,HT1080 IDH1KD tx,TDP1 cell CPT,DT40 TDP1 no CPT,HT1080NT lethal,IL-1B inflam inh
O=C(Cc1coc2ccc3ccccc3c12)Nc1nnc(C2CC2)s1,?,?,23µM,i,i
Cc1ccc(C(=O)N(C)CC(=O)Nc2cccc(F)c2)cc1S(=O)(=O)N1CCCCC1,i,?,?,i,i
O=C(NCc1cccnc1)Nc1ccc(Cl)cc1Cl,i,i,i,i,i
COc1cc(C(=O)NCc2nnc(SCC(=O)NC3CCCCC3)o2)cc(OC)c1OC,i,i,i,i,i
C#CCSc1nc2ccccc2c(=O)n1CC=C,nt,i,i,nt,nt
CCOC(=O)C1(CCOc2ccccc2)CCN(Cc2ccc(OCC)c(CO)c2)CC1,i,15µM,18µM,?,i
CCc1nn(CC(=O)N2CCCCCC2)c(=O)c2cc3ccccc3n12,i,?,?,i,i
CCOC1=C2[C@@H](CN(S(=O)(=O)c3ccccc3C)[C@H]2c2ccc(Cl)cc2)[C@H]2C(=O)N(C3CCCCC3)C(=O)[C@H]2C1,i,21µM,?,i,i
O=C(COc1ccc(S(=O)(=O)NC2CCCCC2)cc1Cl)Nc1ccc2c(c1)OCO2,?,?,?,?,-58.8
Cc1cc(C)nc(NC(N)=NC(C)c2ccccc2)n1 (centres undefined),i,?,16.4µM,?,?
CCCSc1nc(C)cc(C)c1S(=O)(=O)c1ccccc1C,i,16.4µM,7.31µM,i,i
CCCCn1nc(C(=O)NC2CCCCCC2)c2ccccc2c1=O,i,?,13µM,i,i
COc1ccc(O)c(/C=N/n2c(-c3ccco3)csc2=Nc2cccnc2)c1,i,i,?,i,i
Cc1[nH]n(-c2ccc([N+](=O)[O-])cc2)c(=O)c1C=NCCN1CCN(C(=O)c2ccccc2)CC1,?,10µM,10µM,?,i
COc1ccc(CNC(=O)c2ccc3c(c2)N(Cc2ccccc2F)C(=O)c2ccccc2S3(=O)=O)cc1,nt,i,i,nt,nt
COc1cccc(C(=O)NCCS(=O)(=O)NC2CCCC2)c1,i,i,i,i,i
COc1ccc(CCNS(=O)(=O)c2cccc(C(=O)O)c2)cc1OC,i,21µM,16µM,i,i
Cc1ccc(CNC(=O)NCc2ccccc2)cc1,i,i,i,i,i
CN(C)CCn1cnc2c1c(=O)n(C)c(=O)n2C,i,i,i,i,i
COc1ccccc1CNc1ncncc1-c1ccccc1Cl,nt,i,i,nt,nt
Cc1ccc(Cn2c(C(=O)Nc3cccc(Cl)c3)cc3sccc32)cc1,nt,18µM,?,nt,nt
O=C(CCNS(=O)(=O)c1ccc(Br)cc1)NCC(c1cccs1)N1CCOCC1 (centres undefined),i,i,i,i,i
Cc1noc(C)c1CSCC(=O)Nc1ccc(S(C)(=O)=O)cc1,i,i,i,i,i
Cc1ccccc1Cn1cc(S(=O)(=O)c2ccc(C(C)C)cc2)c(=O)c2cc3c(cc21)OCO3,i,i,i,i,i
Cc1cc(C)cc(NC(=O)CN2C(=O)CCc3cc(S(=O)(=O)N4CCCCC4)ccc32)c1,nt,16.4µM,?,nt,nt
O=C1CS(=O)(=O)N(Cc2ccccc2F)c2ccc(Br)cc21,i,i,i,?,i

# Assay outcomes as filed in PubChem.
